The nature of this test: qHTS profiling of the MIPE4 collection as inhibitors of Plasmodium falciparum (HB3) proliferation (AID 743347). Conditions: P. falciparum HB3 in erythrocytes, SYBR Green DNA, 72 h; at 28.5 µM (top of the series) unless noted. From the text:
Plasmodium falciparum is a virulent malarial parasite that kills 1-2 million people worldwide each year. Transmitted by mosquitoes, the sporozoite form of the parasite enters the blood stream to infect hepatocytes, where they become merozoites that infect red blood cells (erythrocytes). Within erythrocytes, merozoites begin a […] cycle of growth and division, after which the parasite is released to infect new red blood cells. Gametocytes, which form within erythrocytes as well, circulate in the bloodstream and are ingested by the mosquito, thereby completing the life cycle. To profile malarial isolates for differential chemical responses and to identify inhibitors of malarial growth, an assay that measures P. falciparum growth and replication within erythrocytes was employed. This assay uses a DNA binding fluorescent dye (SYBR Green) to detect parasite DNA following cell lysis. Because mature erythrocytes lack DNA, only Plasmodium-derived DNA is detected.
The SYBR Green viability assay was adapted from a method described previously (Plouffe et al., 2008). For screening 3 ul culture medium was dispensed into 1536 well black clear bottom plates (Aurora Biotechnologies) using a Multidrop Combi (Thermo Fisher Scientific Inc.), 23 nL compounds in DMSO were added by a pin tool (Kalypsys), and 5 ul of erythrocytes infected with P. falciparum (0.3% parasitemia, 2.5% hematocrit final concentration) were added. The plates were incubated at 37 C in a humidified incubator in 5% CO2 for 72 h, and 2 ul lysis buffer (20 mM Tris HCl, 10 mM EDTA, 0.16% saponin, 1.6% triton X, 10X SYBR Green I supplied as 10,000X […] by Invitrogen) was added to each well. The plates were mixed for 25 sec with gentle shaking and incubated overnight at room temperature in the dark. The following morning, fluorescence intensity at 485(14) nm excitation and 535(25) nm emission wavelengths was measured on an EnVision (Perkin Elmer) plate reader. Plate reads were normalized relative to the control inhibitor (0.29 uM artemisinin) and vehicle (DMSO) wells present on each plate and then corrected by an algorithm using vehicle-only control plates at the beginning and end of the compound plate stack.
Background: Quantitative high-throughput screening tests each substance at several concentrations.
`Cc1[nH]c2ccccc2c1CCNCc1ccc(C=CC(=O)NO)cc1`: the growth, % of control was determined as 2.36%.

Take `Cc1cc(Nc2cc(N3CCN(C)CC3)nc(Sc3ccc(NC(=O)C4CC4)cc3)n2)n[nH]1`: the growth, % of control was 2.93%.

On to `CC(=O)SC[C@@H](C)C(=O)N1CCC[C@H]1C(=O)N[C@@H](Cc1ccccc1)C(=O)O`, for which the growth, % of control came to 111%.

Compound `CCCCc1nc2cc(C=CC(=O)NO)ccc2n1CCN(CC)CC` returned a growth, % of control of 4.84%.

The compound `O=c1c2ccccc2nc2n1CCc1c-2[nH]c2ccccc12` had a growth, % of control of 85.6%.

Compound `COc1cc(Nc2ncc(F)c(Nc3ccc4c(n3)N(COP(=O)(O)O)C(=O)C(C)(C)O4)n2)cc(OC)c1OC` gave a growth, % of control of 11.1%.

The compound `Cc1ccc(C(=O)Nc2ccc(CN3CCN(C)CC3)c(C(F)(F)F)c2)cc1C#Cc1cnc2cccnn12` returned a growth, % of control of 8.37%.

`CC[C@H]1CN2CCc3cc(OC)c(OC)cc3[C@H]2C[C@@H]1C[C@@H]1NCCc2cc(OC)c(OC)cc21` had a growth, % of control of 3.29%.

The compound `Cc1nc(Nc2n[nH]c3c2CN(C(=O)N[C@H](CN(C)C)c2ccccc2)C3(C)C)c2sccc2n1` showed a growth, % of control of 6.35%.

Turning to `Cc1ccc(C(N)=O)cc1Nc1nccc(-c2cn(C(C)C)c3cnccc23)n1`, the growth, % of control stood at 3.05%.

`CCNC(=O)Nc1ccc2ncc(Nc3ccc(C)cc3)nc2n1`: the growth, % of control is 16.3%.

For `O=C(Nc1cn[nH]c1-c1nc2ccc(CN3CCOCC3)cc2[nH]1)NC1CC1`, the growth, % of control worked out at 4.19%.

The compound `CC(C)c1cnn2c(NCc3ccccc3)cc(N[C@@H](CO)[C@H](O)CO)nc12` came in with a growth, % of control of 14.5%.

With `CC(C)c1ccccc1Cc1cc(C(=O)Nc2ccc(S(=O)(=O)c3ccccc3C(C)(C)C)cc2)c(O)c(O)c1O`, the growth, % of control was 7.71%.

`Cc1c(NC(=O)OC[C@@H]2COCCN2)cn2ncnc(Nc3ccc4c(cnn4Cc4cccc(F)c4)c3)c12`: the growth, % of control was 11.2%.

As for `CC(C)[C@H](C(=O)Nc1ccc(C(=O)NO)cc1)c1ccccc1`, the growth, % of control is 9.39%.

`O=C(C=Cc1c(C(=O)O)[nH]c2cc(Cl)cc(Cl)c12)Nc1ccccc1` showed a growth, % of control of 188%.

In turn, `NC(=O)c1cccc2cn(-c3ccc([C@@H]4CCCNC4)cc3)nc12` yielded a growth, % of control of 6.74%.

In the case of `C=CC(=O)Nc1cc2c(Nc3ccc(F)c(Cl)c3)ncnc2cc1C#CC(C)(C)N1CCN(C)CC1`, the growth, % of control was determined as 4.67%.

The compound `Cc1[nH]nc2ccc(-c3cncc(OC[C@@H](N)Cc4ccccc4)c3)cc12` came in with a growth, % of control of 8.27%.

With `CCn1cc(-c2ccnc3[nH]c(-c4cccc(CN(C)C)c4)cc23)c(-c2ccc(NC(=O)N(C)C)cc2)n1`, the growth, % of control came out at 5.95%.

`CCN1CCN(CC(=O)Nc2ccc(-c3cccc4c(=O)cc(N5CCOCC5)oc34)c3sc4ccccc4c23)CC1`: the growth, % of control was 7.23%.

In the case of `CC(C)(C)c1cc(C(C)(C)C)c(NC(=O)c2c[nH]c3ccccc3c2=O)cc1O`, the growth, % of control turned out to be 57.9%.

As for `CN1CCN(c2cc(C(=O)Nc3ccc4c(c3)-c3c(c(C(N)=O)nn3-c3ccc(F)cc3)CC4)c(Cl)cn2)CC1`, the growth, % of control stood at 3.51%.

In the case of `CN1CCN(c2ccc3nc(-c4c(N)c5c(F)cccc5[nH]c4=O)[nH]c3c2)CC1`, the growth, % of control stood at 2.91%.

`COc1ccc(C=Cc2cc(OC)c(OC)c(OC)c2)cc1O` registered a growth, % of control of 22.3%.

`COc1cccc(-c2ccc(NC(=O)C3=C(C(=O)O)CCC3)c(F)c2)c1` came in with a growth, % of control of 78.8%.

`Cc1cc(Nc2cc(CN3CCOCC3)c3nc(C)c(Cc4ccc(Cl)cc4F)n3n2)n[nH]1` had a growth, % of control of 5.44%.

In the case of `CC(C)c1nn(-c2c(Cl)cccc2Cl)c2nc(Cc3ccc(OCCO)cc3)[nH]c(=O)c12`, the growth, % of control amounted to 21.7%.

The compound `CCN1CCN(Cc2ccc(-c3cc4c(N[C@H](C)c5ccccc5)ncnc4[nH]3)cc2)CC1` displayed a growth, % of control of 8.9%.

`CC[C@@H]1C(=O)N(C)c2cnc(Nc3ccc(C(=O)NC4CCC(N5CCN(CC6CC6)CC5)CC4)cc3OC)nc2N1C(C)C` (stereo not given in full) had a growth, % of control of 6.88%.

`CC1(C)OC2=C(C(=O)c3ccccc3C2=O)[C@H](NCc2ccccc2)[C@H]1O` registered a growth, % of control of 3.94%.

Compound `O=C(CCCCCCC(=O)Nc1ccc([C@H]2O[C@@H](CSc3nc(-c4ccccc4)c(-c4ccccc4)o3)C[C@@H](c3ccc(CO)cc3)O2)cc1)NO` returned a growth, % of control of 6.35%.

`CCN(CC)CCCCNc1ncc2cc(-c3cc(OC)cc(OC)c3)c(NC(=O)NC(C)(C)C)nc2n1` displayed a growth, % of control of 5.53%.

In the case of `COc1ccc(CC2SC(=O)NC2=O)cc1C(=O)NCc1ccc(C(F)(F)F)cc1` (stereo not given), the growth, % of control was 55.5%.

Turning to `Clc1cccc(-c2nnnn2Cc2cccnc2)c1Cl`, the growth, % of control is 86.1%.

Compound `CN1CCC(CNc2ccc3ncc(-c4cccc(OC(F)(F)F)c4)n3n2)CC1` gave a growth, % of control of 8.22%.

`N#Cc1c(O)c2c(-c3ccc(-c4ccccc4O)cc3)csc2[nH]c1=O` showed a growth, % of control of 71.1%.

For `Cc1c(C)n(Cc2ccc(-c3ccccc3C(=O)O)cc2)c2ccc(C(=O)N[C@@H](C)c3ccc([N+](=O)[O-])cc3)cc12`, the growth, % of control was 7.19%.

Take `Nc1ncnc2c1c(-c1cccc(OCc3ccccc3)c1)cn2C1CC(CN2CCCC2)C1` (stereo not given): the growth, % of control worked out at 8.63%.

The record behind these values is PubChem BioAssay (NCATS).
